Reference: PubChem BioAssay AID1159580 (chemical genetic matrix, 2015)
Out of some 5,500 compounds screened, about 2,000 (36%) were called active. Roughly 18% stayed inconclusive and do not appear here. Rule as the data show it: active = normalized growth mostly below about 0.91 (no sharp cut-off); inconclusive = no clear call, values can overlap the other calls; inactive = mostly above about 0.92. Some of the results follow.

Assay: chemical genetic growth profiling, strain panel (AID 1159580);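 also: tested at 20 µM; growth read once vehicle control cultures reached saturation at 30 °C; 1 = growth at the plate median or of vehicle wells; lower values mean less growth of the strain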
Settings: S. cerevisiae deletion strains, growth OD
[1] = locus YAL040C, strain CLN3, active compounds read low
[2] = locus YCL061C, strain MRC1 (second series), active compounds read low
[3] = locus YDR150W, strain NUM1, active compounds read low
[4] = locus YDR363W, strain ESC2, active compounds read low
[5] = locus YER002W, strain NOP16, active compounds read low
[6] = locus YGR078C, strain PAC10, active compounds read low
[7] = locus YJR075W, strain HOC1, active compounds read low
[8] = locus YMR263W, strain SAP30, active compounds read low
[9] = locus YMR307W, strain GAS1, active compounds read low
[10] = locus YNL175C, strain NOP13, active compounds read low
[11] = locus YNL197C, strain WHI3, active compounds read low
[12] = locus YNL224C, strain SQS1, active compounds read low
[13] = locus YOR083W, strain WHI5 (second series), active compounds read low
[14] = locus YPL055C, strain LGE1, active compounds read low
[15] = locus YDL101C, strain DUN1, active compounds read low
[16] = locus YHR030C, strain SLT2, active compounds read low
[17] = locus YNL128W, strain TEP1, active compounds read low
[18] = locus YNL153C, strain GIM3, active compounds read low
[19] = locus YNL322C, strain KRE1, active compounds read low

Measured: normalized growth

CCCCCCCCCCCCCCSCC(=O)O
active: [13] 0.825
inactive: [1] 0.97 | [2] 1.01 | [3] 0.997 | [4] 0.993 | [5] 0.937 | [6] 0.998 | locus YGR229C, strain SMI1, active compounds read low 0.959 | [7] 0.99 | [8] 1 | [9] 0.992 | [10] 0.938 | [11] 0.957 | [12] 0.954 | [14] 0.955

CCCC(C)(SCC(=O)O)SCC(=O)O
inactive: locus YAL013W, strain DEP1, active compounds read low 1 | locus YBR229C, strain ROT2, active compounds read low 1 | [15] 1.09 | [3] 1.03 | locus YEL061C, strain CIN8, active compounds read low 0.951 | [6] 1.02 | [16] 1.03 | locus YHR087W, strain rtc3, active compounds read low 0.98 | locus YJL187C, strain SWE1, active compounds read low 1 | locus YJR043C, strain POL32, active compounds read low 1.01 | [7] 1.04 | locus YKL190W, strain CNB1, active compounds read low 0.992 | locus YLR039C, strain RIC1, active compounds read low 0.981 | locus YLR058C, strain SHM2 (second series), active compounds read low 0.984 | locus YLR085C, strain ARP6, active compounds read low 1.02 | locus YLR262C, strain YPT6, active compounds read low 1.02 | locus YML094W, strain GIM5, active compounds read low 0.993 | locus YMR219W, strain ESC1, active compounds read low 0.999 | [8] 1.01 | [17] 0.985 | [18] 1.04 | locus YNL298W, strain CLA4 (second series), active compounds read low 1.02 | [19] 0.993 | locus YNR030W, strain Alg12, active compounds read low 1.01 | locus YOL006C, strain TOP1, active compounds read low 1 | [14] 1 | locus YPL241C, strain CIN2, active compounds read low 1.05 | locus YPR135W, strain CTF4, active compounds read low 1.08

C=CC(=O)N1CCc2cc([N+](=O)[O-])ccc21
inactive: locus YJL128C, strain PBS2, active compounds read low 0.842 | locus YPR111W, strain DBF20, active compounds read low 0.887
active: locus YAR019C, strain CDC15, active compounds read low 0.735 | locus YBL105C, strain PKC1, active compounds read low 0.778 | locus YBR135W, strain CKS1, active compounds read low 0.766 | locus YBR136W, strain MEC1, active compounds read low 0.764 | locus YBR160W, strain CDC28, active compounds read low 0.791 | locus YDL017W, strain CDC7, active compounds read low 0.8 | locus YDL028C, strain MPS1, active compounds read low 0.796 | [15] 0.789 | locus YDL108W, strain KIN28, active compounds read low 0.798 | locus YDL132W, strain cdc53, active compounds read low 0.725 | locus YDL214C, strain PRR2, active compounds read low 0.37 | locus YDR052C, strain DBF4, active compounds read low 0.827 | locus YDR054C, strain cdc34, active compounds read low 0.689 | locus YDR226W, strain ADK1, active compounds read low 0.839 | locus YDR477W, strain SNF1, active compounds read low 0.335 | locus YER123W, strain YCK3, active compounds read low 0.236 | locus YER133W, strain GLC7, active compounds read low 0.275 | locus YFL009W, strain cdc4, active compounds read low 0.739 | locus YFL029C, strain CAK1, active compounds read low 0.72 | locus YFR003C, strain YPI1, active compounds read low 0.807 | locus YFR019W, strain FAB1, active compounds read low 0.369 | locus YFR028C, strain CDC14, active compounds read low 0.805 | locus YGR040W, strain KSS1, active compounds read low 0.287 | locus YGR052W, strain FMP48, active compounds read low 0.308 | locus YGR092W, strain DBF2, active compounds read low 0.12 | [16] 0.253 | locus YHR079C, strain IRE1, active compounds read low 0.255 | locus YHR082C, strain KSP1, active compounds read low 0.263 | locus YHR205W, strain SCH9, active compounds read low 0.228 | locus YIL147C, strain SLN1, active compounds read low 0.794 | locus YJL095W, strain BCK1, active compounds read low 0.276 | locus YJL157C, strain FAR1, active compounds read low 0.315 | locus YJR016C, strain ILV3, active compounds read low 0.742 | locus YJR066W, strain TOR1 (second series), active compounds read low 0.24 | locus YJR066W, strain TOR1, active compounds read low 0.274 | locus YKL048C, strain ELM1, active compounds read low 0.556 | locus YKL067W, strain YNK1, active compounds read low 0.35 | locus YKL101W, strain HSL1, active compounds read low 0.46 | locus YKL193C, strain SDS22, active compounds read low 0.729 | locus YKL203C, strain TOR2, active compounds read low 0.355 | locus YLR113W, strain HOG1, active compounds read low 0.247 | locus YLR133W, strain CKI1, active compounds read low 0.409 | locus YLR403W, strain SFP1, active compounds read low 0.271 | locus YML070W, strain DAK1, active compounds read low 0.311 | locus YMR001C, strain CDC5, active compounds read low 0.744 | locus YMR205C, strain PFK2 (second series), active compounds read low 0.424 | locus YMR277W, strain FCP1, active compounds read low 0.746 | locus YNL006W, strain LST8, active compounds read low 0.754 | locus YNL020C, strain ARK1, active compounds read low 0.412 | locus YNL161W, strain CBK1, active compounds read low 0.737 | locus YNL183C, strain NPR1, active compounds read low 0.22 | locus YNL207W, strain RIO2, active compounds read low 0.757 | locus YNL222W, strain SSU72, active compounds read low 0.734 | locus YNL307C, strain MCK1 (second series), active compounds read low 0.323 | locus YOL078W, strain AVO1, active compounds read low 0.71 | locus YOL136C, strain PFK27, active compounds read low 0.316 | locus YOR061W, strain CKA2, active compounds read low 0.498 | locus YOR119C, strain RIO1, active compounds read low 0.334 | locus YOR231W, strain MKK1, active compounds read low 0.255 | locus YOR329C, strain SCD5, active compounds read low 0.759 | locus YPL031C, strain PHO85, active compounds read low 0.268 | locus YPL153C, strain RAD53, active compounds read low 0.273 | locus YPL204W, strain HRR25, active compounds read low 0.282 | locus YPL209C, strain IPL1, active compounds read low 0.778 | locus YPL256C, strain CLN2, active compounds read low 0.299 | locus YPR025C, strain CCL1, active compounds read low 0.764 | locus YPR106W, strain ISR1, active compounds read low 0.864 | strain NNK1, active compounds read low 0.824 | strain TSCII, active compounds read low 0.643

N#CC(Cc1ccc(O)c(O)c1)C(=O)N1CCc2ccccc21 (stereo not drawn)
inactive: [1] 0.961 | [2] 0.986 | [3] 0.997 | [4] 0.97 | [5] 1.01 | [7] 0.995 | [9] 0.986 | [17] 0.996 | [18] 0.977 | [10] 0.999 | [11] 1.02 | [12] 0.994 | [19] 0.952 | [13] 0.965
